Source: PubChem BioAssay (NCI)
This is part of a sample that, as a whole, favours compounds with a hit. Of some 83,000 tested, about 20% had one in any assay.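 Cell lines were cultured in 96-well plates, exposed to a single compound concentration, and assessed for percent growth 48 hours later.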 Unmarked numbers belong to inactive results. Active and inactive are the calls of the source. Rule for the calls: active = growth percent below 10; inactive = the rest.

The compounds below were run on NCI-H226 lung (assay: NCI-60 one-dose screen, 48 h (100 = growth as untreated, 0 = no growth, -100 = all killed)). Details: 10 µM unless noted.

| SMILES | growth |
| --- | --- |
| C#CCOc1ccc2ncnc(Nc3cccc(NC(=O)C=C)c3)c2c1 | 76.2% |
| Nc1ncnc2c1N=C(c1ccc3c(c1)OCO3)CC(c1ccc([N+](=O)[O-])cc1)N2 (stereo not given) | 83% |
| CCCCN1C(=O)/C(=c2\sc3n(c2=O)C2C(NN=3)N(CC)C(=O)N2CC)c2ccccc21 (stereo not given) | 51.1% |
| CCOC(=O)C1=NN(c2ccccc2)C(=O)/C1=C\N1C(=O)CC(=O)NC1=S | 92.5% |
| O=C(N/N=C/c1ccc(F)cc1)c1ccc(C(F)(F)F)nc1Nc1cccc(C(F)(F)F)c1 | 9.45% (active) |
| Cc1ccc(-c2csc(NC(=O)CN3CCN(c4cc5c(cc4F)c(=O)c(C(=O)O)cn5C4CC4)CC3)n2)cc1 | 28.6% |
| Clc1ccc(Sc2cnc(-c3ccccc3)o2)cc1 | 106% |
| COc1ccc(-c2cc(-c3ccc(Cl)cc3)c(C#N)c(=O)n2CCCCC(=O)Nc2ccccc2N)cc1 | 55.3% |
| C=C(C)[C@@H]1CC[C@]2(C(=O)O)CC[C@]3(C)[C@H](CC[C@@H]4[C@@]5(C)C[C@@H](Cc6cn(CCO[C@@H]7O[C@H](COC(C)=O)[C@H](OC(C)=O)[C@H](OC(C)=O)[C@H]7OC(C)=O)nn6)[C@H](O)C(C)(C)[C@@H]5CC[C@]43C)[C@@H]12 | 81.9% |
| S=C1CCSC(=S)N1CCCN1C(=S)CCSC1=S | 101% |
| O=C(COc1ccc(-c2nc3ccccc3[nH]2)cc1)N=Nc1c(O)[nH]c2ccc(Cl)cc12 | 97% |
| Cc1ccc(/C=N/Nc2nc(Nc3ccccc3)nc(-n3nc(C)cc3C)n2)cc1 | 46.9% |
| O=[N+]([O-])c1ccc(N/N=C(/C(=N/Nc2ccc([N+](=O)[O-])cc2)c2ccccc2)c2ccccc2)cc1 | 97.5% |
| CCOC(=O)c1c(NC(=O)c2ccc(C(C)C)cc2)sc2c(CN(C)C)c(O)ccc12 | 85.2% |
| C#Cc1ccc(NC(=O)c2ccc(/C=C/C(=O)c3nccn3C)cc2)cc1 | -35.3% (active) |
| O=C(NCCCCNC(=O)OCc1ccc2c(Cl)cc(Cl)c(O)c2n1)OCc1ccc2c(Cl)cc(Cl)c(O)c2n1 | 8.33% (active) |
| c1cc2[nH]ncc2cc1-c1nc2ccc3[nH]ncc3c2c2c1CCCC2 | 29.4% |
| C[C@H](NC(=O)[C@@H](C)N)[C@H](Oc1ccc2c(cnn2-c2ccc(F)cc2)c1)c1ccc2c(c1)OCCO2 | 83.9% |

| SMILES | growth |
| --- | --- |
| CCN(CC)c1nc(SCc2ccccc2Cl)ncc1C | 81.8% |
| O=S(=O)(NCCCNc1nccc(-c2c(-c3ccc(F)c(O)c3)nc3occn23)n1)c1ccccc1 | 115% |
| O=C(NCc1ccccc1)Nc1ccccc1CNc1nc(Nc2ccc(OCCN3CCCC3)cc2)ncc1Cl | 109% |
| C=CCc1c2c(c(OC)c3ccoc13)C(=O)/C(=C/c1ccccc1OC)O2 | 72.8% |
| COc1ccc(NC(=O)c2sc3nc(C)c(C(=O)/C=C/c4cccc(OC)c4)cc3c2N)cc1 | 71.8% |
| N#Cc1c(NC(=O)c2ccccc2)sc2c1CCC(=O)C2 | 14.7% |
| CN(C)CCCn1c2c(c3ncccc3c1=O)C(=O)c1ccccc1-2 | 54.1% |
| CCOC(=O)Cn1c(O)c(N=Nc2ccc(S(N)(=O)=O)cc2)c2cc(Br)ccc21 | 85.9% |
| Cc1nc(-c2ccccc2)cc2c(O)c(C(=O)NN)[nH]c(=O)c12 | 104% |
| O=C(Nn1c2c(sc1=Nc1ccccc1)C(=O)c1ccccc1C2=O)c1cc2ccc1CCc1ccc(cc1)CC2 | 51.2% |
| CNC(=O)c1c(NC(=O)c2ccc(C(F)(F)F)cc2)sc2c1CCC(=O)C2 | 9.17% (active) |
| C#CCOc1cccc(Nc2ncnc3ccc(NC(=O)CCl)cc23)c1 | 21% |
| CS(=O)(=O)Nc1cc(-c2ccc3ncnc(Nc4ccc5c(cnn5Cc5ccccn5)c4)c3c2)cnc1Cl | 81.3% |
| Oc1c(Cl)cc(Cl)cc1/C=N/Nc1nnc(N/N=C/c2cc(Cl)cc(Cl)c2O)c2ccccc12 | -37.5% (active) |
| CCn1cc(C(=O)N/N=C/c2cccs2)c(=O)c2cc(F)c(N3CCNC(C)C3)c(F)c21 (stereo not given) | 76% |
| O=C(NNC(=O)c1ccc(-n2cc(-c3ccccc3)nn2)cc1)Nc1ccccc1 | 99.6% |
| COc1ccc(CC(C#N)c2cc3ccccc3[nH]2)cc1 (stereo not given) | 90.6% |
